Data published in PubChem BioAssay.
Calls of active or inactive are those of the source.

Columns and labels:
[1] = E. coli DRC41 culture turbidity changes, primary screen, E. coli filamentation inducer project, strain DRC41, OD650, 48 h (AID 1152);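 further: E. coli MC1000 strain DRC41 lacking acrAB efflux pump and sulA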; settings: E. coli DRC41 (acrAB sulA), higher = more signal, called active from +8 up or from −8 down
[2] = small-molecule binders of probe aLefty1, primary screen, biochemical, small-molecule microarray, 635/667 nm fluorescence (AID 1153); settings: higher = more signal;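 further: score merges spot fluorescence with signal-to-noise ratio from the scanned slide images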
[3] = PSAC antagonists in infected red cells, primary screen, cell-based, P. falciparum Indochina, OD700, 1 h (AID 1154); settings: P. falciparum Indochina infected RBC osmotic lysis, higher = more signal, called active from +8 up or from −8 down
[4] = PSAC antagonists in infected red cells, primary screen, cell-based, P. falciparum Indochina, OD700, 2 h (AID 1155);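 further: lysis reports solute entry through the parasite surface anion channel PSAC; channel blockers reduce lysis of infected cells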; settings: P. falciparum Indochina infected erythrocytes, osmotic lysis OD700; higher = more signal, called active from +8 up or from −8 down
[5] = osmotic lysis modulators in infected erythrocytes, primary screen, PSAC antagonist project, cell-based, P. falciparum Indochina, OD700, 3 h (AID 1156); settings: higher = more signal, called active from +8 up or from −8 down
[6] = PSAC antagonists in infected red cells, primary screen, cell-based, P. falciparum Indochina, OD700, 18 h (AID 1157); settings: P. falciparum Indochina infected erythrocytes, osmotic lysis OD700, 18 h; higher = more signal, called active from +8 up or from −8 down
[7] = modulators of S6 phosphorylation in cells, primary screen, cell-based, A549, cytoblot, luminescence, serum-stimulated (AID 1158); settings: A549 phospho-S6 cytoblot, 5 h, higher = more signal;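 further: serum-stimulated A549 lung adenocarcinoma cells; signal is phosphorylated S6 detected by cytoblot immunostaining with HRP secondary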
[8] = target: NADPH oxidase 2 (Homo sapiens) (UniProt P04839); test: NOX2-dependent H2O2 signal modulators, primary screen, NOX inhibitor project, cell-based, HEK293-NOX2, PMA-stimulated, Amplex Red fluorescence (AID 1159); settings: 45 min, higher = more signal, called active from +8 up or from −8 down; further: test concentration not given here
Chain of NADPH oxidase 2 (Homo sapiens) (P04839 whole entry, looked up): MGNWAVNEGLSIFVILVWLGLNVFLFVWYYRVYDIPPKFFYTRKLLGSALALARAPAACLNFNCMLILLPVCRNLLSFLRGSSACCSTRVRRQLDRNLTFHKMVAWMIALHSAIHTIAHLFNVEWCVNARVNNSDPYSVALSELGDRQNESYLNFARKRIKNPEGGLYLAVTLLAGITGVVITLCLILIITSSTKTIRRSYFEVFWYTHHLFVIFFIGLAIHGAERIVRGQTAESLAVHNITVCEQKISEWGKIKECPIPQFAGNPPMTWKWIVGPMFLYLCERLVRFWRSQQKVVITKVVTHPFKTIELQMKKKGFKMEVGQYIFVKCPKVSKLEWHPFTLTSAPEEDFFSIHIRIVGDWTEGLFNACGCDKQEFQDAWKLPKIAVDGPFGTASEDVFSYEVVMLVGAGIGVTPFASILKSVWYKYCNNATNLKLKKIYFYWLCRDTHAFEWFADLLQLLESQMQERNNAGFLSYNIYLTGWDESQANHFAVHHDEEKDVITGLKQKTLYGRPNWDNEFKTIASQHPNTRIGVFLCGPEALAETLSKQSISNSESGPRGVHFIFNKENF

[9] = target: NADPH oxidase 4 (Homo sapiens) (UniProt Q9NPH5); test: NOX4-dependent H2O2 signal modulators, primary screen, NOX inhibitor project, cell-based, HEK293-NOX4, tetracycline-induced, Amplex Red fluorescence (AID 1160); settings: 45 min, higher = more signal, called active from +8 up or from −8 down
Chain of NADPH oxidase 4 (Homo sapiens) (Q9NPH5 whole entry, looked up): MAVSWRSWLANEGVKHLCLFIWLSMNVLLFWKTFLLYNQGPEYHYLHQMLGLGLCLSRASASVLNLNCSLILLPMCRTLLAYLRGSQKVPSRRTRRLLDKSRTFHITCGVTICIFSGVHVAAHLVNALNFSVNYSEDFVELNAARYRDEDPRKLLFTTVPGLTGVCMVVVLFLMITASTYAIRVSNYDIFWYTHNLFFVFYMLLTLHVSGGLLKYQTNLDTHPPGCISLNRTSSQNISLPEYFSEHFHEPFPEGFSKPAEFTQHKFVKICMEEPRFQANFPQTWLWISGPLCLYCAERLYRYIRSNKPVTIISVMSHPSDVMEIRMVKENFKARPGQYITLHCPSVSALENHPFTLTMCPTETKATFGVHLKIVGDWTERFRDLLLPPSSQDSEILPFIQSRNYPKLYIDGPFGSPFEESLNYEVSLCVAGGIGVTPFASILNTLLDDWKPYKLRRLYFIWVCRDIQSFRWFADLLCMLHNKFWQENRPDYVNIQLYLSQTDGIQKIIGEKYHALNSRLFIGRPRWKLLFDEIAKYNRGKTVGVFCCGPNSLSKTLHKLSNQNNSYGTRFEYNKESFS

[10] = target: NADPH oxidase 5 (Homo sapiens) (UniProt Q96PH1); test: NOX5-dependent H2O2 signal modulators, primary screen, NOX inhibitor project, cell-based, HEK293-NOX5, Amplex Red fluorescence (AID 1161); settings: HEK293-NOX5, ionomycin, 45 min, higher = more signal
Chain of NADPH oxidase 5 (Homo sapiens) (Q96PH1 whole entry, looked up): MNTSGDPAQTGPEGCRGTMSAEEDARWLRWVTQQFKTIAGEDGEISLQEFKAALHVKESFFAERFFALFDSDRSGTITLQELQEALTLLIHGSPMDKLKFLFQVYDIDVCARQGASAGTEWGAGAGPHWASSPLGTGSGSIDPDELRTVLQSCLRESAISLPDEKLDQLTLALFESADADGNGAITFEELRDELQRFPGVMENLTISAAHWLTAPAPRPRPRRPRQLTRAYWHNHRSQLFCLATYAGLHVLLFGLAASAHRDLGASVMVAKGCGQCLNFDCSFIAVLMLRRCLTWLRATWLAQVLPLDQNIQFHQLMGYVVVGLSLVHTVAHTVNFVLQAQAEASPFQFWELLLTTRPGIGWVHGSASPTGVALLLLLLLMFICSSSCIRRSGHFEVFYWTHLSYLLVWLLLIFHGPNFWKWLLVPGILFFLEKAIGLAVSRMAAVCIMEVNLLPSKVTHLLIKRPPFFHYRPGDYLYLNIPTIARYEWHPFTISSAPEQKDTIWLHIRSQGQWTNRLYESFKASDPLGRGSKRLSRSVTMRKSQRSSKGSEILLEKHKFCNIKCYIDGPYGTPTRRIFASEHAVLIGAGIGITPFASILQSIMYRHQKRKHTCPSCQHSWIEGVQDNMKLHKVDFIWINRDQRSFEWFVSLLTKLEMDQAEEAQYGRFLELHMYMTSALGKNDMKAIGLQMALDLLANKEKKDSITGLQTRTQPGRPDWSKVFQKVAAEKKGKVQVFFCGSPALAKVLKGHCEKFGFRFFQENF

| SMILES | z-score [1] | composite z-score [2] | z-score [3] | z-score [4] | z-score [5] | z-score [6] | z-score [7] | z-score [8] | z-score [9] | z-score [10] |
| --- | --- | --- | --- | --- | --- | --- | --- | --- | --- | --- |
| O=C(NCCN1CCOCC1)[C@@H]1c2ccccc2C(=O)N(Cc2cc(F)cc(C(F)(F)F)c2)[C@H]1c1ccc(CO)cc1 | -0.61 (inactive) | -0.0492 | 3.37 (inactive) | 0.298 (inactive) | 0.884 (inactive) | 0.0839 (inactive) | -0.287 | 1.44 (inactive) | 1.12 (inactive) | 2 |
| CN(C)CCCC[C@@H]1NC(=O)[C@H]2C[C@@H](C(=O)NCCCCCNC(=O)CS)[C@@H](c3ccc(O)cc3)N2C1=O | 0.445 (inactive) | -0.0196 | 0.93 (inactive) | 0.683 (inactive) | -0.988 (inactive) | 0.153 (inactive) | -0.0137 | 0.394 (inactive) | -0.265 (inactive) | 0.877 |
| O=C(NCC(O)CO)[C@@]1(Cc2ccccc2)COC(c2ccc(OCCCO)cc2)=N1 (stereo not given in full) | 0.712 (inactive) | -0.266 | 8.57 (active) | 0.648 (inactive) | 2.87 (inactive) | 0.472 (inactive) | -0.404 | -0.44 (inactive) | 0.82 (inactive) | 0.132 |
| Cc1cccc(/C=C/C=O)c1 | 0.595 (inactive) | -0.0479 | 0.118 (inactive) | -0.557 (inactive) | 0.565 (inactive) | -0.212 (inactive) | -0.57 | -0.0862 (inactive) | 0.0658 (inactive) | 1.56 |
| COCC1=C([C@H](O)CCc2ccccc2)[C@H](CO)[C@@H]2C(=O)N(Cc3ccccc3)C(=O)[C@@H]2C1 | 1.72 (inactive) | -0.194 | 15.3 (active) | 2.04 (inactive) | 0.23 (inactive) | 0.477 (inactive) | 0.24 | -0.543 (inactive) | 0.21 (inactive) | -0.0312 |
| CCCNC(=O)[C@@]1(c2ccc([N+](=O)[O-])cc2)CC(=O)N(CC23CC4CC(CC(C4)C2)C3)[C@@H]1c1ccc(CO)cc1I | 0.0121 (inactive) | 0.181 | 26 (active) | 13.3 (active) | 1.82 (inactive) | 1.87 (inactive) | -0.151 | 1.15 (inactive) | -0.037 (inactive) | 2.21 |
| CCN(CC)c1ccc(N2CC=CC34O[C@@H]5C=CCCOC(=O)C5[C@H]3C(=O)N(CCCO)[C@@H]4C2=O)cc1 (stereo not given in full) | 1.44 (inactive) | -0.28 | 0.555 (inactive) | -0.829 (inactive) | -0.305 (inactive) | -1.15 (inactive) | 1.09 | -0.0899 (inactive) | -1.23 (inactive) | 0.374 |
| C=C(COC)/C(=C/C[C@H](OC(C)=O)c1ccccc1OCCO)c1cnc2ccccc2c1 | -0.0836 (inactive) | -0.0779 | 16.9 (active) | 2.74 (inactive) | 0.661 (inactive) | 0.799 (inactive) | -0.177 | -1.79 (inactive) | -0.0686 (inactive) | -0.854 |
| CCCCN1CC=CC23O[C@@H]4/C=C\CCCOC(=O)C4[C@H]2C(=O)N(C(C)CO)[C@@H]3C1=O (stereo not given in full) | 0.65 (inactive) | -0.206 | 1.43 (inactive) | 1.06 (inactive) | 1.96 (inactive) | 0.405 (inactive) | 0.199 | 0.889 (inactive) | 0.124 (inactive) | 1.5 |
| COCCOC(=O)N1C(=O)[C@@]2(c3cc(C#CCCO)ccc31)[C@H](C(=O)NC[C@H](O)c1ccccc1)[C@H]1C(=O)O[C@H](c3ccccc3)[C@H](c3ccccc3)N1[C@@H]2c1ccc(OCCO)cc1 | 1.96 (inactive) | -0.0276 | 3.45 (inactive) | 1.02 (inactive) | -0.431 (inactive) | 0.212 (inactive) | 0.568 | 1.75 (inactive) | 1.13 (inactive) | -0.0265 |
| CS(=O)(=O)CCOC(=O)C1=CC(c2ccc(CO)cc2)=CC(c2cccs2)N(Cc2cccc(OC(F)(F)F)c2)C=C1C(=O)OCCS(C)(=O)=O (stereo not given) | -2.86 (inactive) | 0.0575 | 14.8 (active) | 4.37 (inactive) | 0.869 (inactive) | 1.95 (inactive) | 0.158 | -2.07 (inactive) | -1.09 (inactive) | -2.37 |
| C=C(COC)C(=O)CC[C@@H](OC(=O)c1ccccc1-c1ccccc1C(=O)O)c1ccc(CO)o1 | -0.448 (inactive) | -0.0032 | 0.508 (inactive) | 0.802 (inactive) | -2.11 (inactive) | 0.698 (inactive) | -1 | -3.41 (inactive) | -1.58 (inactive) | -3.07 |
| C=C(C(=O)CC[C@H](OC(=O)c1cccnc1)c1ccccc1OCCO)C(C)C | -0.378 (inactive) | 0.188 | 9.51 (active) | 0.943 (inactive) | 0.611 (inactive) | 0.381 (inactive) | 0.142 | -1.85 (inactive) | -0.81 (inactive) | -2.03 |
| O=C(NCc1ccccc1)[C@@H]1c2ccccc2C(=O)N(Cc2cc(F)cc(C(F)(F)F)c2)[C@H]1c1ccc(CO)cc1 | 0.363 (inactive) | 0.0455 | 5.82 (inactive) | 1.23 (inactive) | 1.03 (inactive) | 0.156 (inactive) | -0.26 | -2.01 (inactive) | 0.598 (inactive) | -1.58 |
| CCOC(=O)C[C@H]1[C@H](OC(=O)c2cc3ccccc3oc2=O)[C@@H](NC(=O)c2ccc3ccccc3c2)c2cc(OCCCO)ccc2N1C(=O)c1ccccc1 | 0.734 (inactive) | 0.201 | 1.22 (inactive) | -1.04 (inactive) | 0.519 (inactive) | -2.59 (inactive) | 1.2 | -0.539 (inactive) | -0.928 (inactive) | 0.53 |
| C=C[C@H](C)[C@H](O)c1ccc(OCCO)cc1 | 1.05 (inactive) | -0.553 | 1.09 (inactive) | 0.521 (inactive) | 1.62 (inactive) | 0.402 (inactive) | 0.156 | 0.218 (inactive) | -0.187 (inactive) | -0.112 |
| COc1cc(CO)cc(I)c1O[C@H]1C=C(C(=O)NCCO)C[C@@H](N(CCc2cccc(F)c2)C(=O)CCC2CCCC2)[C@@H]1O | -0.429 (inactive) | 0.437 | 16.3 (active) | 3.94 (inactive) | 4.42 (inactive) | 1.53 (inactive) | -0.165 | 1.47 (inactive) | 0.145 (inactive) | -2.23 |
